Bioassay records as filed in PubChem BioAssay.
DAX1 inh-1 = blocks DAX1 repression of SF-1 activated StAR promoter. AID 652010. inhibition, % at 6.8 µM. HEK293T StAR-luciferase reporter, SF-1/DAX-1 repression relief. 1.1% of 370,000 active;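 active = inhibition above the mean over all tested compounds plus 3 SD, cut at about 3.6% in these data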;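 also: higher inhibition means more luminescence from relief of DAX-1 repression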
DAX1 inh-2 = NR0B1 (DAX1) inhibition; AID 504766; HEK293 Gal4-DAX1 luciferase reporter, luminescence; inhibition, % at 6.75 µM; P51843; 0.99% of 340,000 active;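 active = inhibition above the mean over all tested compounds plus 3 SD, cut at about 4.2% in these data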;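 also: inhibition shows as a rise in luminescence from relieved DAX1 repression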
Target sequence (P51843 207-470 limits assumed): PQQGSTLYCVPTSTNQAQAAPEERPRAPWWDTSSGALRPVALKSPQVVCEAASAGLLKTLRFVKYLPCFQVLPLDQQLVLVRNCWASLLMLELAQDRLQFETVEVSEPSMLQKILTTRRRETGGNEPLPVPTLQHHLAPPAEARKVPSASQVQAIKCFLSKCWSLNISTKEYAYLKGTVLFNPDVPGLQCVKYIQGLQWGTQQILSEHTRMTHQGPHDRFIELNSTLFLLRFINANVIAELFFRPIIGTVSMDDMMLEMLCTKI
hcDAF-12 act = H. contortus DAF-12 activation, primary screen. HEK293 hcDAF-12 lit1-tk-luc reporter, luminescence; 0% DMSO, 100% Δ7-dafachronic acid. activation, % at 6.8 µM. 1.4% of 370,000 active. AID 652067;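 active = activation above the mean of all tested compounds plus 3 SD, cut at about 5.5% in these data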
AHR activator = human AHR activation; P35869; AHR-responsive luciferase reporter cells, luminescence; activation, % at 5 µM; 2.5% of 320,000 active; AID 2796; in the data active = activation above about 47%
ssDAF12 agonist = activators of S. stercoralis DAF-12 nuclear receptor. HEK293 ssDAF-12/GRIP1 lit1-tk-luc reporter, luminescence; % of 3 µM dafachronic acid response. activation, % at 6.8 µM. 1% of 370,000 active. AID 652126;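 active = activation above the mean over all tested compounds plus 3 SD, cut at about 0.9% in these data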
hgDAF-12 ag = agonists of H. glycines DAF-12 nuclear receptor; HEK293 GAL4-hgDAF12 UAS-luciferase reporter, agonist luminescence; normalized to butyrate control; activation, % at 6.8 µM; 1.8% of 370,000 active; AID 687014;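 active = activation above a cutoff set at the mean of all screened compounds plus 3 SD, cut at about 10% in these data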
A number is an active result. Most compounds without a hit are left out; they make up all but 5.7% or so of the library.

How did CN1c2ccccc2Sc2cc(N)ccc21 do in these assays?
DAX1 inh-1: inactive; DAX1 inh-2: inactive; hcDAF-12 act: inactive; AHR activator: 62.1; ssDAF12 agonist: inactive; hgDAF-12 ag: inactive

How did C(=C\c1ccccc1)/CN1CCN(C(c2cccc3ccccc23)c2nnnn2-c2ccc3c(c2)OCCO3)CC1 (stereo not drawn) do in these assays?
DAX1 inh-1: inactive; hcDAF-12 act: inactive; ssDAF12 agonist: inactive; hgDAF-12 ag: inactive

What do the screens show for `C(=N\Nc1nc2ccccc2[nH]1)/c1ccc2c(c1)OCO2`?
DAX1 inh-1: inactive; DAX1 inh-2: 8.0; hcDAF-12 act: inactive; ssDAF12 agonist: inactive; hgDAF-12 ag: inactive

Results for CCCCn1c(CN2CCOCC2)nc2c1c(=O)n(C)c(=O)n2C ?
DAX1 inh-1: inactive; DAX1 inh-2: inactive; hcDAF-12 act: inactive; AHR activator: inactive; ssDAF12 agonist: inactive; hgDAF-12 ag: 10.8

What do the screens show for `CCc1ccc(CN(C)Cc2nc(-c3cccc(Cl)c3)no2)nc1`?
DAX1 inh-1: inactive; DAX1 inh-2: inactive; hcDAF-12 act: inactive; AHR activator: inactive; ssDAF12 agonist: inactive; hgDAF-12 ag: inactive

How did COc1ccc2nc(SC)c(C#N)cc2c1 do in these assays?
DAX1 inh-1: inactive; DAX1 inh-2: inactive; hcDAF-12 act: inactive; AHR activator: inactive; ssDAF12 agonist: inactive; hgDAF-12 ag: inactive

Results for CCCC(=O)NCCSC ?
DAX1 inh-1: inactive; DAX1 inh-2: inactive; hcDAF-12 act: inactive; AHR activator: inactive; ssDAF12 agonist: inactive; hgDAF-12 ag: inactive

How did NC(=O)c1oc2ccccc2c1NC(=O)c1ccccc1 do in these assays?
DAX1 inh-1: inactive; DAX1 inh-2: inactive; hcDAF-12 act: inactive; AHR activator: 68.8; ssDAF12 agonist: inactive; hgDAF-12 ag: inactive

What do the screens show for `Cn1nc(C(=O)Nc2ccc(Br)cc2)cc1C(=O)Nc1ccc(Br)cc1`?
DAX1 inh-1: inactive; DAX1 inh-2: inactive; hcDAF-12 act: inactive; AHR activator: 64.8; ssDAF12 agonist: inactive; hgDAF-12 ag: inactive

How did CCCCCCNc1c([N+](=O)[O-])c(=O)sc2ccccc12 do in these assays?
DAX1 inh-1: inactive; DAX1 inh-2: inactive; hcDAF-12 act: inactive; AHR activator: inactive; ssDAF12 agonist: inactive; hgDAF-12 ag: inactive

What do the screens show for `S=c1nc(Cc2ccccc2)[nH]c2ccccc12`?
DAX1 inh-1: inactive; DAX1 inh-2: inactive; hcDAF-12 act: inactive; AHR activator: inactive; ssDAF12 agonist: inactive; hgDAF-12 ag: inactive

What do the screens show for `O=C(Nc1nnc(-c2ccccc2Cl)o1)c1ccco1`?
DAX1 inh-1: inactive; DAX1 inh-2: inactive; hcDAF-12 act: inactive; AHR activator: inactive; ssDAF12 agonist: inactive; hgDAF-12 ag: inactive

Results for C=CCn1c(SCC(=O)Nc2ccccc2OC)nc2c([nH]c3ccccc32)c1=O ?
DAX1 inh-1: inactive; DAX1 inh-2: inactive; hcDAF-12 act: 5.9; AHR activator: inactive; ssDAF12 agonist: inactive; hgDAF-12 ag: inactive

How did CCOC(=O)c1cc(C(=O)Nc2ccc(C)c(F)c2)nn1C do in these assays?
DAX1 inh-1: inactive; DAX1 inh-2: inactive; hcDAF-12 act: inactive; AHR activator: inactive; ssDAF12 agonist: inactive; hgDAF-12 ag: 10.7

How did CCNC(=S)Nc1cc2oc3ccccc3c2cc1OC do in these assays?
DAX1 inh-1: inactive; DAX1 inh-2: inactive; hcDAF-12 act: inactive; AHR activator: 70.1; ssDAF12 agonist: inactive; hgDAF-12 ag: inactive

How did Cc1ccc(NC(=O)CSCC(=O)Nc2nnc(C)s2)cc1 do in these assays?
DAX1 inh-1: inactive; DAX1 inh-2: inactive; hcDAF-12 act: inactive; AHR activator: inactive; ssDAF12 agonist: inactive; hgDAF-12 ag: inactive

How did O=C(CN1C(=O)/C(=C/c2ccccc2F)Sc2ccccc21)NCC1CCCO1 (stereo not drawn) do in these assays?
DAX1 inh-1: inactive; DAX1 inh-2: inactive; hcDAF-12 act: inactive; AHR activator: inactive; ssDAF12 agonist: inactive; hgDAF-12 ag: inactive

Results for CC1OC(Nc2cccc3ccccc23)C(O)C(O)C1O (stereo not drawn) ?
DAX1 inh-1: inactive; DAX1 inh-2: inactive; hcDAF-12 act: inactive; AHR activator: inactive; ssDAF12 agonist: 1.8; hgDAF-12 ag: inactive

What do the screens show for `c1ccc(-c2ccccc2OCCCCn2ccnc2)cc1`?
DAX1 inh-1: inactive; DAX1 inh-2: inactive; hcDAF-12 act: inactive; AHR activator: inactive; ssDAF12 agonist: inactive; hgDAF-12 ag: inactive

What do the screens show for `COc1ccc(CN2C(=O)c3cccnc3C2=O)cc1S(=O)(=O)NC(C)C`?
DAX1 inh-1: inactive; DAX1 inh-2: 5.8; hcDAF-12 act: inactive; AHR activator: inactive; ssDAF12 agonist: inactive; hgDAF-12 ag: inactive

How did COc1cccc(/C=N/NC(=O)CCNc2n[nH]c(=O)[nH]c2=O)c1OC do in these assays?
DAX1 inh-1: inactive; DAX1 inh-2: inactive; hcDAF-12 act: inactive; AHR activator: inactive; ssDAF12 agonist: 1.5; hgDAF-12 ag: inactive

What do the screens show for `O=C(Nc1ccc2c(c1)OCO2)C1CCCCC1`?
DAX1 inh-1: 4.0; DAX1 inh-2: inactive; hcDAF-12 act: inactive; AHR activator: inactive; ssDAF12 agonist: inactive; hgDAF-12 ag: inactive

Results for O=C(O)Cn1c(SCc2cccc3ccccc23)nc2ccccc21 ?
DAX1 inh-1: inactive; DAX1 inh-2: inactive; hcDAF-12 act: 6.1; AHR activator: inactive; ssDAF12 agonist: inactive; hgDAF-12 ag: inactive

How did O=c1oc2ccccc2n1CCCOc1ccccc1 do in these assays?
DAX1 inh-1: inactive; DAX1 inh-2: inactive; hcDAF-12 act: inactive; AHR activator: inactive; ssDAF12 agonist: inactive; hgDAF-12 ag: 10.7

What do the screens show for `CC(=O)Nc1ccc(C(=O)COC(=O)c2c(C)noc2C)c(F)c1`?
DAX1 inh-1: inactive; DAX1 inh-2: inactive; hcDAF-12 act: inactive; AHR activator: inactive; ssDAF12 agonist: inactive; hgDAF-12 ag: inactive

How did COc1ccccc1NS(=O)(=O)c1cccc(C(=O)NCC2(N3CCCCC3)CCCCC2)c1 do in these assays?
DAX1 inh-1: 4.0; DAX1 inh-2: inactive; hcDAF-12 act: inactive; ssDAF12 agonist: inactive; hgDAF-12 ag: inactive

How did CSc1cnnc2ccccc12 do in these assays?
DAX1 inh-1: inactive; DAX1 inh-2: inactive; hcDAF-12 act: inactive; ssDAF12 agonist: inactive; hgDAF-12 ag: inactive

What do the screens show for `Cc1cccc(-n2ccnc2CN2CCN(C3CCCC3)C(CCO)C2)c1` (stereo not drawn)?
DAX1 inh-1: inactive; DAX1 inh-2: inactive; hcDAF-12 act: inactive; AHR activator: inactive; ssDAF12 agonist: inactive; hgDAF-12 ag: inactive

Results for COc1cc(CNc2ncn[nH]2)ccc1OCc1cccc(C)c1 ?
DAX1 inh-1: inactive; DAX1 inh-2: inactive; hcDAF-12 act: inactive; AHR activator: inactive; ssDAF12 agonist: inactive; hgDAF-12 ag: inactive

What do the screens show for `O=C(NCCc1csc(-c2ccccc2)n1)c1ccc(Br)o1`?
DAX1 inh-1: inactive; DAX1 inh-2: inactive; hcDAF-12 act: inactive; AHR activator: inactive; ssDAF12 agonist: inactive; hgDAF-12 ag: inactive

What do the screens show for `COCCn1c(CN2CCN(c3cccc(Cl)c3)CC2)nc2c1c(=O)n(C)c(=O)n2C`?
DAX1 inh-1: inactive; DAX1 inh-2: inactive; hcDAF-12 act: inactive; AHR activator: inactive; ssDAF12 agonist: inactive; hgDAF-12 ag: inactive

Results for CCCC(=O)Nc1nnc(SCC(=O)Nc2ccc3c(c2)OCCO3)s1 ?
DAX1 inh-1: inactive; DAX1 inh-2: inactive; hcDAF-12 act: inactive; AHR activator: inactive; ssDAF12 agonist: 1.5; hgDAF-12 ag: inactive
